# Assay results reported in PubChem BioAssay (NCI).
# About 83,000 compounds went through this panel and 20% of them were active in at least one assay; those are over-represented in the sample as a whole.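 Each cell line was grown in a 96-well plate and treated with one concentration of compound for 48 hours. Values below 10 were considered active.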 Activity calls are given as the source filed them.
# Test system: HCC-2998 colon
# Experiment: NCI-60 one-dose screen, 48 h (100 = growth as untreated, 0 = no growth, -100 = all killed)
# Conditions: 10 µM unless noted
row,SMILES,growth
1,Nc1nc(SCc2cccc([N+](=O)[O-])c2)c2[nH]cnc2n1,112% (inactive)
2,N/C(=N\c1nc2ccccc2[nH]1)NC(=O)Cc1cccc2ccccc12,103% (inactive)
3,O=C1NC(=O)c2cc([N+](=O)[O-])cc3cccc1c23,107% (inactive)
4,COc1ccc(C2CC(c3cc(OC)c(OC)c(OC)c3)=NN2C(C)=O)cc1OCC(=O)Nc1nc2ccc(C(F)(F)F)cc2s1 (configuration not stated),92.3% (inactive)
5,O=C(N/N=C/c1ccc([N+](=O)[O-])cc1)c1ccc(Br)o1,107% (inactive)
6,O=C(NCc1ccccc1)C(Cl)Cl,107% (inactive)
7,COc1cc2c(c(OC)c1OC)-c1ccc(NNC(N)=S)c(=O)cc1[C@@H](NC(C)=O)CC2,11.4% (inactive)
8,CC(C)OC(=O)Nc1cc(F)c(F)cc1F,101% (inactive)
9,Nc1cc(C(=O)O)[nH]c(=S)n1,95.3% (inactive)
10,COc1ccc(OC)c(NC=O)c1,103% (inactive)
11,ClC1=C(Cl)C(Cl)=C(Cl)C1=Cc1ccccc1,-82.8% (active)
12,O=C(O)c1cc([N+](=O)[O-])ccc1Br,104% (inactive)
13,COC(=O)c1cc2c(=O)[nH]cc3c2c(n1)CCC3,88.4% (inactive)
14,CCN=C1C=CC(=C(c2ccc(N(CC)CC)cc2)c2ccc(N(CC)CC)cc2)c2ccccc21,-81% (active)
15,O=c1[nH]c(CN2CCN(c3cccc(Cl)c3)CC2)nc2cc(Cl)ccc12,96.2% (inactive)
16,c1ccc2c(c1)CN(CCCN1CCOCC1)C2,98.6% (inactive)
17,Nc1cc(NN=C(c2ccc(O)cc2)c2ccc(O)cc2)c([N+](=O)[O-])cc1[N+](=O)[O-],-97.6% (active)
18,O=c1cc(-c2ccccc2)oc2c(O)c(O)ccc12,74.8% (inactive)
19,COc1c(C(C)=O)c(OCCCCOc2c(C(C)=O)c(OC)c3ccoc3c2OC)c(OC)c2occc12,76.7% (inactive)

row,SMILES,growth
1,CNc1cc(C(=O)O)nc(NC)n1,94.7% (inactive)
2,O=[N+]([O-])c1cc([N+](=O)[O-])c(NN=C(c2ccc(O)cc2)c2ccc(O)cc2)cc1Cl,-93.5% (active)
3,NC(=O)c1c(NC(=O)COC(=O)Cc2ccccc2F)sc2c1CCC2,114% (inactive)
4,CCCCOC(=O)c1c(C)[nH]c(/C=C2\N=C(c3ccc[nH]3)C=C2OC)c1C,-28.1% (active)
5,CC(C)[N+](C)(C)CC(O)COc1cccc2ccccc12 (configuration not stated),101% (inactive)
6,CCCCCCCCCCCCNC(=S)N/N=C/c1ccccc1O,78.2% (inactive)
7,COCc1nc2ccccc2[nH]1,106% (inactive)
8,CCCCCCCCCCCCCCNC(=O)Nc1ccc(Cl)c(Cl)c1,14.5% (inactive)
9,CCN(CC)CCSC(=O)C(O)(c1ccccc1)C1CCCC1 (configuration not stated),90.3% (inactive)
10,C=C1C(=O)O[C@H]2[C@H]1CC/C(COC(=O)NCc1ccc(Cn3c(=O)sn(-c4ccc(Cl)cc4)c3=O)cc1)=C\CC[C@@]1(C)O[C@@H]21,107% (inactive)
11,CCOC(=O)c1c[nH]c2cc(OCC3CC3)c(OCC3CC3)cc2c1=O,107% (inactive)
12,Cc1cc(NN=C(c2ccc(O)cc2)c2ccc(O)cc2)c([N+](=O)[O-])cc1[N+](=O)[O-],61.9% (inactive)
13,Nc1nnc(CSc2nnc3n(Cc4ccccc4)c(=O)c4c5c(sc4n23)CCCC5)s1,105% (inactive)
14,N#Cc1c(Cl)nc(SCC2CO2)nc1-c1ccccc1 (configuration not stated),111% (inactive)
15,O=C(C[n+]1ccn(CC(OCc2ccc(Cl)cc2Cl)c2ccc(Cl)cc2Cl)c1)c1ccc(F)cc1 (configuration not stated),-94.6% (active)
16,O=C(O)CSCc1nnc2n(Cc3ccccc3)c(=O)c3c4c(sc3n12)CCCC4,98.1% (inactive)
17,COc1ccc(OC)c([N+](=O)[O-])c1C(=O)CNC(C)=O,101% (inactive)
18,COc1ccc2c3ccnc(C(F)(F)F)c3n(CCCCN)c2c1,95.7% (inactive)
